From ChEMBL document CHEMBL4513149, “CO-ADD screening of MMV (CH) - MMV compounds” (2021) come the findings set out here.

In one assay the test system is Staphylococcus aureus. Particulars: Concentration 20 uM; ASSAY_TEST Inhibition of Bacterial Growth; detection method Absorption (OD600); MEDIA CAMHB; plate type 384well; NBS; CORNING #3640; time 18 hr.
For another assay, the system named is Escherichia coli. To be noted: Concentration 20 uM; ASSAY_TEST Inhibition of Bacterial Growth; detection method Absorption (OD600); MEDIA CAMHB; plate type 384well; NBS; CORNING #3640; time 18 hr.

As a reminder, the Inhibition is the drop in the measured response relative to a control, in per cent.

Measured potencies and affinities stand elsewhere.

For the molecule `CC(C)/N=c1\cc2n(-c3ccc(Cl)cc3)c3ccccc3nc-2cc1Nc1ccc(Cl)cc1` [CLOFAZIMINE], the Inhibition turned out to be 59.44% with Staphylococcus aureus and 9.66% in the assay with Escherichia coli.
Regarding `Cc1[nH]c2cc(F)cc(F)c2c(=O)c1-c1ccc(Oc2ccc(OC(F)(F)F)cc2)cc1`, the Inhibition with Staphylococcus aureus is listed as 11.17%; with Escherichia coli it was -0.95%.
Taken in the same sequence, the figures for `CCn1cnc2c(Nc3cc(F)cc(F)c3)nc(C#N)nc21` were 36.21% and 12.2%.
The matching figures for `Cc1cc2ccccc2n1CC(=O)N1CC(C(=O)N2CCCCC2)Oc2ccccc21` (stereo unspecified): 16.51% and 10.52%.
The matching figures for `CC(C)n1nc(-c2cc3c(Cl)cccc3[nH]2)c2c(N)ncnc21`: 11.03% and 4.95%.
For the molecule `Cc1cc(C)n(-c2ccc(NC(=O)C3CCN(Cc4cnc(C)s4)CC3)cc2)n1`, the Inhibition with Staphylococcus aureus is 16.08%; with Escherichia coli, 3.68%.
For the molecule `COc1ccc(C(=N)N)cc1-c1cn(-c2ccc(C(=N)N)cc2)nn1.Cl.Cl`, the Inhibition was found to be 4.09% in the assay on Staphylococcus aureus and 2.37% in the assay on Escherichia coli.
`COc1ccc(Cl)cc1NC(=O)CN(C)C(=O)c1cnn(-c2ccccc2)n1`: the results for the Inhibition with Staphylococcus aureus and in the assay with Escherichia coli were 8.96% and -2.51%, respectively.
